Pf growth 96h: P. falciparum growth inhibition at 96 hour, primary screen for plastid delayed-death inhibitors | P. falciparum luciferase reporter growth, 96 h | Potency, µM (titrated, usually from 28.7 µM), actives largely listed as inhibitors | actives 6.9% (n = 320,000) | AID 504834
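Compounds incubated with erythrocytes infected by luciferase-expressing P. falciparum (2% hematocrit, 0.05% parasitemia final) for 96 hours, 37 C in 5% CO2. Growth inhibition scored as decreased luciferase luminescence.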
Pf growth 48h: inhibits P. falciparum growth in the first generation, 48 h; AID 504832; Potency, µM (series often up to 28.7 µM), usual class: inhibitors; actives 5.9% (n = 310,000); P. falciparum luciferase growth in erythrocytes, 48 h
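Parasite viability was followed by luminescence of a genomically integrated firefly luciferase. Cultures held 0.1% parasitemia at 2% hematocrit (final), incubated under 5% CO2 at 37 C.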
HCV inh: blocks hepatitis C virus; actives 3.4% (n = 340,000); Huh7.5.1 HCVcc-Cre infection, luciferase reporter, 44 h; Potency, µM (series often up to 41.8 µM), usual class: inhibitors
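Reporter virus HCVcc-Cre (~0.5 moi) infects cells exposed to compound; seeding density 1,000 cells/well with 4 h settling beforehand. Luminescence, 15 sec read, taken 44 h post-infection following a 15 min RT substrate incubation.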
HCMV inh: inhibitors of human cytomegalovirus | HFF cells, HCMV-luciferase reporter, 72 h; hits give low values | activity change, negative = inhibition, % at 57.5 µM | actives 4.5% (n = 410,000) | AID 1259415; in the data active = activity change below about -60%; inconclusive = no clear call, values can overlap the other calls; inactive = above about -39%
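HFF cells seeded 16 h at 37C, treated with compounds, infected with luciferase-reporter HCMV at MOI 1 PFU/cell; luciferase read at 72 h post infection, normalized to buffer-only and Salinomycin controls.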
Of the large screens only hits and unclear results are named; the others gave an inactive call; ! = a repeat was not active. Most compounds without a hit are left out; they make up all but 13% or so of the library. Unless noted, calls follow the shape of the dose curve; as a rule, active = well fitted inhibition curve with a large enough effect; inconclusive = small, poorly fitted or top-dose-only effect, or another doubt; inactive = no such curve, though single readings can be large or run the other way.

CCc1ccc(-c2ccc3nnc(SCC(=O)Nc4cccc(C(C)=O)c4)n3n2)cc1	none (no result: Pf growth 96h, Pf growth 48h, HCV inh)
O=C(c1ccc(-n2cncn2)c([N+](=O)[O-])c1)N1CCN(c2cccc(Cl)c2)CC1	none (no result: HCV inh)
Cc1c(C=O)c2ccccc2n1Cc1ccc([N+](=O)[O-])cc1	Pf growth 48h inconclusive
CCCCCc1cc(=O)oc2c(C(CCN3CCCC3)c3cc(OC)c(OC)c(OC)c3)c(OC)cc(OC)c12 (centres undefined)	Pf growth 96h 3.3µM, Pf growth 48h 2.6µM, HCV inh inconclusive
Cc1ccc(Cl)c(OCC(=O)Nc2ccccc2N2CCCCC2)c1	Pf growth 96h inconclusive, Pf growth 48h 14.7µM, HCMV inh inconclusive
c1ccc(CN2CCC(Nc3nc(-c4ccccc4)nc4ccccc34)CC2)cc1	Pf growth 48h 8.3µM, HCV inh inconclusive (no result: Pf growth 96h)
COc1ccc(C)cc1NC(=O)CSc1nnc(-c2ccc(C)cc2)o1	none (no result: Pf growth 48h)
Cc1cccc(N(C)S(=O)(=O)c2cc3[nH]c(=O)c(=O)[nH]c3cc2C)c1	none (no result: Pf growth 96h, Pf growth 48h, HCV inh)
CCOc1ccc(NC(=O)C(=O)NCCCn2ccnc2)cc1	none
COc1ccc(NC(=O)CC2C(=O)N(c3ccc(C)cc3)C(=O)N2CCc2ccccc2)cc1 (centres undefined)	none (no result: Pf growth 96h, Pf growth 48h, HCV inh)
COc1ccc(-c2nnc(SCc3c(C)noc3C)n2N)cc1OC	Pf growth 96h 12µM, Pf growth 48h inconclusive (no result: HCV inh)
Cc1cccc(C(=O)OCC(=O)N(C)CC(=O)Nc2ccc(Cl)c(C(F)(F)F)c2)c1	Pf growth 96h inconclusive, Pf growth 48h inconclusive, HCV inh inconclusive
CCC(=O)N1CCCc2cc(S(=O)(=O)N3CCN(c4ncccn4)CC3)ccc21	none (no result: Pf growth 48h)
COc1cc(NS(=O)(=O)c2ccc(C)c(C)c2)c(OC)cc1Cl	Pf growth 96h 6.6µM, HCMV inh -69
COc1cccc(C(c2sc3nc(-c4ccco4)nn3c2O)N2CCC(O)CC2)c1 (centres undefined)	none (no result: Pf growth 96h, Pf growth 48h, HCV inh)
C=CCn1c(SCC(=O)c2c(N)n(C)c(=O)n(C)c2=O)nnc1-c1ccccc1F	Pf growth 96h inconclusive
COc1cccc(C(=O)NCc2nc(-c3ccccc3)no2)c1OC	none (no result: Pf growth 96h, Pf growth 48h, HCV inh)
COCCCNC(=O)C1CCN(C(=O)c2ccc(-n3ccc4ccccc43)s2)CC1	none (no result: Pf growth 96h, Pf growth 48h, HCV inh)
COc1ccc(CNC(=O)CCc2c(C)c3cc4c(C)coc4cc3oc2=O)cc1	none (no result: Pf growth 96h, Pf growth 48h, HCV inh)
Cc1cccc(C)c1Nc1nnc(SC/C(O)=C(\C#N)c2nc3ccccc3[nH]2)s1	Pf growth 96h inconclusive, Pf growth 48h inconclusive
O=C(CCCCCN1C(=O)CCC1=O)Nc1ncn[nH]1	HCMV inh -103 (no result: Pf growth 96h)
O=C(CC1CC2CCC1C2)OCC(=O)c1c[nH]c2ccccc12 (centres undefined)	Pf growth 96h 5.22µM, Pf growth 48h inconclusive
COc1ccccc1C(=O)NC1(C(F)(F)F)C(=O)Nc2c1c(=O)[nH]c(=O)n2-c1ccccc1 (centres undefined)	none (no result: Pf growth 96h, Pf growth 48h, HCV inh)
O=C(CSc1nc2ccccc2c(=O)n1Cc1ccco1)NCc1ccco1	Pf growth 48h inconclusive, HCV inh 10µM
COc1ccc(C2c3[nH]c4ccccc4c3C[C@H]3C(=O)N(C4CCN(Cc5ccccc5)CC4)CC(=O)N23)c(OC)c1 (some centres undefined)	Pf growth 96h 1µM, Pf growth 48h 0.83µM, HCV inh inconclusive
COc1ccc(-c2noc(C)c2-c2ccc3ccccc3n2)c(O)c1	Pf growth 96h 15µM, Pf growth 48h 12µM, HCV inh inconclusive
COc1cccc(C(=O)Nc2ccc(S(=O)(=O)NCc3ccco3)cc2)c1	HCV inh 25µM (no result: Pf growth 96h)
Cc1cc(N2CCN(C(=O)c3ccco3)CC2)n2nc(C)c(-c3ccccc3)c2n1	Pf growth 48h 11.7µM, HCV inh 3.55µM!
CN1C[C@@H]2C(c3ccc(Cl)nc3)C3(c4cccnc4)CC2(C3)[C@H]1c1ccccc1 (some centres undefined)	Pf growth 96h 10.4µM, Pf growth 48h 10.4µM
CC(C)CCNCC(O)CON=C1c2ccccc2-c2ccccc21 (centres undefined)	Pf growth 96h inconclusive, Pf growth 48h inconclusive, HCV inh 8.91µM, HCMV inh -72.1
CN(c1ccccc1)c1nc(N)c([N+](=O)[O-])c(NCc2ccccc2)n1	Pf growth 96h inconclusive, Pf growth 48h inconclusive, HCV inh inconclusive
CCC(C)N(C(=O)COc1ccccc1C(=O)NCc1ccccc1)C1CCS(=O)(=O)C1 (centres undefined)	Pf growth 96h 9.28µM, Pf growth 48h inconclusive, HCV inh inconclusive
CCC(c1nnnn1Cc1ccco1)N(Cc1cc2cc(C)cc(C)c2[nH]c1=O)CC1CCCO1 (centres undefined)	Pf growth 48h inconclusive, HCV inh inconclusive
O=C(NCCc1ccncc1)Nc1cccc(Cl)c1	Pf growth 96h inconclusive (no result: Pf growth 48h)
O=C(c1ccoc1)N1CCN(c2cc(-c3cccc(F)c3)nc3cc(-c4cccc(Cl)c4)nn23)CC1	HCMV inh -82.3 (no result: Pf growth 96h, Pf growth 48h, HCV inh)
CCOC(=O)c1ccc(NC(=O)COc2cc3oc(=O)c(CC(C)O)c(C)c3cc2Cl)cc1 (centres undefined)	none
COCCn1c(SCC(=O)N(C)C2CCS(=O)(=O)C2)nc2ccccc2c1=O (centres undefined)	none
COc1ccc(S(=O)(=O)N2CCCC(C(=O)NCc3ccc(F)cc3)C2)cc1 (centres undefined)	none
Cc1ccc(S(=O)(=O)N(CC(=O)NCc2ccco2)C2CCCCC2)cc1	Pf growth 96h inconclusive, Pf growth 48h inconclusive, HCV inh 3.55µM
Cc1sc2nc(SCC(=O)NCc3ccco3)n(Cc3ccccc3)c(=O)c2c1C	Pf growth 48h 10µM, HCV inh 2.2µM (no result: Pf growth 96h)
FC(F)(F)c1cccc(Nc2nc(N3CCCC3)nc(N3CCCC3)n2)c1	Pf growth 96h inconclusive, Pf growth 48h inconclusive, HCMV inh inconclusive
CCC1(c2ccccc2)NC(=O)N(CC(=O)Nc2cccc(S(=O)(=O)N3CCCC3)c2)C1=O (centres undefined)	Pf growth 48h inconclusive
COc1cc([N+](=O)[O-])c(OC)cc1SCc1n[nH]c(=S)n1-c1ccc(F)cc1	Pf growth 96h 1.65µM
COc1cc(C2CC(=O)Nc3ccc4ccccc4c32)ccc1OC(=O)C(C)C (centres undefined)	none (no result: Pf growth 96h, Pf growth 48h, HCV inh)
O=C(COc1ccccc1Cl)Nc1ccc(C(=O)O)cc1NC(=O)COc1ccccc1Cl	Pf growth 96h 6.57µM
CCOC(=O)C1=C(C)N(C)C(=S)NC1c1c(OCC)ccc2ccccc12 (centres undefined)	Pf growth 96h inconclusive, Pf growth 48h inconclusive
CCOc1ccc(S(=O)(=O)N2CCC(C(=O)OCc3cccc(OC)c3OC)CC2)cc1	Pf growth 96h inconclusive, Pf growth 48h 9.3µM
COc1cc(/C=C2/SC(=S)N(Cc3ccccc3)C2=O)cc(Cl)c1O	Pf growth 48h inconclusive, HCV inh inconclusive, HCMV inh inconclusive
Cc1ccc(/C=C/C(=O)Nc2ccc(Oc3ccccc3)cc2)o1	Pf growth 96h inconclusive, HCV inh 11µM
Cc1cc(/C=N/NC(=O)c2c(Br)cnn2C)c(C)n1-c1cccc(Br)c1	Pf growth 96h inconclusive, HCMV inh -65
Cc1cc(Nc2cccc(Cl)c2)n2ncnc2n1	Pf growth 96h 1.7µM
COc1cccc(N2CCN(C(=O)c3cc4c(OC)c(OC)c(OC)cc4[nH]3)CC2)c1	Pf growth 96h 7.4µM (no result: Pf growth 48h)
COC(=O)c1ccc(OCC2c3cc(OC)c(OC)cc3CCN2C(=O)c2cccc(C)c2)cc1 (centres undefined)	none (no result: Pf growth 96h, Pf growth 48h, HCV inh)
CCc1ccc(NC(=O)Cn2c(=O)n(Cc3ccco3)c(=O)c3oc4ccccc4c32)cc1	none (no result: Pf growth 96h, Pf growth 48h, HCV inh)
Cc1c(C#N)sc(C(N)=O)c1C	HCMV inh inconclusive

Source: PubChem BioAssay (National Center for Advancing Translational Sciences (NCATS))
